Experiment [1] is described as follows: antimalarial activity against Dd2 strain (AID 2302;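 active means growth inhibition above 50% at the single 2 µM test dose, taken to imply half-maximal potency below 2 µM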;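 further: 0% = DMSO untreated growth and 100% = chloroquine plus artemisinin killed control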). As to conditions: P. falciparum Dd2 in RBCs, LDH growth readout, 72 h; at 2 µM; stronger effect = higher value.
A short description of experiment [2]: HepG2 cytotoxicity, primary screen, cytotoxicity control for P. falciparum antimalarial project, cell-based, ATP luminescence (AID 2303;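 active means inhibition above 50%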;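 further: 0% = DMSO wells and 100% = digitonin-killed cells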). As to conditions: HepG2 viability, 24-48 h, at 10 µM, stronger effect = higher value.
Experiment [3] concerns the target L-lactate dehydrogenase (Plasmodium falciparum (isolate CDC / Honduras)) (UniProt Q27743). Kind of experiment: PfLDH activity inhibition – cell lysate, 3D7 strain, counter-screen for P. falciparum growth inhibition project (AID 2304).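 Further: 0% = vehicle and 100% = reference inhibitor.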 As to conditions: P. falciparum 3D7 crude extract, LDH APAD/NBT absorbance; at 2 µM; stronger effect = higher value. (A counterscreen serves to expose hits that act by an unwanted route or on another target.)

Experiment [4] is described as follows: inhibition of 3D7 malaria parasite growth – strain 3D7 (AID 2306).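 Further: 0% = DMSO wells and 100% = chloroquine plus artemisinin control wells.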 The settings on record: P. falciparum 3D7 erythrocytic growth, LDH absorbance, 72 h; at 2 µM; stronger effect = higher value.
Experiment [5] has as its target Calcium-dependent protein kinase 1 (Plasmodium falciparum (isolate 3D7)) (UniProt P62344). Kind of experiment: PfCDPK1 kinase inhibitors, biochemical, TCAMS library (AID 1159585; cut-off not given, nearly all actives have IC50 up to about 0.98 µM;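 further: inhibitors leave more ATP so luminescence rises with inhibition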). As to conditions: recombinant PfCDPK1, Kinase-Glo ATP depletion luminescence.
In experiment [6] the target is Plasmodium falciparum protein kinase 6 (PK6, PF3D7_1337100) (UniProt Q8IDW1). Kind of experiment: PfPK6 kinase inhibitors, biochemical, TCAMS library (AID 1159586). The settings on record: recombinant PfPK6, Kinase-Glo ATP depletion luminescence. (Kinase-Glo measures the ATP left after a reaction by luminescence.)
Chain of Plasmodium falciparum protein kinase 6 (PK6, PF3D7_1337100) (Q8IDW1 1-305): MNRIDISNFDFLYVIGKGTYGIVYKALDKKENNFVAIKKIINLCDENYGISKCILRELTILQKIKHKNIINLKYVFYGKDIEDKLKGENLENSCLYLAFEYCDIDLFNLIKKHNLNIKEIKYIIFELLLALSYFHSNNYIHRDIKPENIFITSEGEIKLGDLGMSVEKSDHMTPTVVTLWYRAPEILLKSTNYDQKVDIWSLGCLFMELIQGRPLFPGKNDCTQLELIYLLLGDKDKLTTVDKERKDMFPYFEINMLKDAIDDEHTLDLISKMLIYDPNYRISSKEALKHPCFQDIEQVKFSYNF
Experiment [7] concerns the target Protein kinase 7 (PK7), Plasmodium falciparum 3D7 (PF3D7_0213400) (UniProt Q7YTF7). Kind of experiment: inhibition of Plasmodium PK7 catalytic activity – biochemical, TCAMS antimalarial set, Kinase-Glo luminescence (AID 1159587). The settings on record: recombinant PfPK7, Kinase-Glo ATP depletion luminescence.
Experiment [8] deals with Calcium-dependent protein kinase 4 (Plasmodium falciparum (isolate 3D7)) (UniProt Q8IBS5). Kind of experiment: PfCDPK4 kinase inhibitors, biochemical, TCAMS library (AID 1159588; cut-off not given, nearly all actives have IC50 up to about 0.91 µM). The settings on record: recombinant PfCDPK4, Kinase-Glo ATP depletion luminescence.
Chain of Calcium-dependent protein kinase 4 (Plasmodium falciparum (isolate 3D7)) (Q8IBS5 whole entry, looked up): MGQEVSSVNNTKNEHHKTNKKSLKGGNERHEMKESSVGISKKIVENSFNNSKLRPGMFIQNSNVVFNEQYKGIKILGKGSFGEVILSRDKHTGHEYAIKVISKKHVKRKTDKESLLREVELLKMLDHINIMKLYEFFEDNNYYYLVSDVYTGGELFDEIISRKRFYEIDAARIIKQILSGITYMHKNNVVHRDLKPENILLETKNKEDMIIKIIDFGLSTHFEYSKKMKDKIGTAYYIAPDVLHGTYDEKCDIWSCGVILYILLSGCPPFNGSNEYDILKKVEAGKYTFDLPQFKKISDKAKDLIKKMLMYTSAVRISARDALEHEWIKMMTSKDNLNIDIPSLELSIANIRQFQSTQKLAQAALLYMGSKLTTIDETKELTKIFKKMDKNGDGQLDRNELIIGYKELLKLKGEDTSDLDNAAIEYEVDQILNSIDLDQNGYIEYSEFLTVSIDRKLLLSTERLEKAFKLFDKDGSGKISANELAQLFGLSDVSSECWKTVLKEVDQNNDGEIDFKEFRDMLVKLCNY

Each structure is given as a SMILES string. Unmarked numbers belong to inactive results. For some of these results: Measured potencies and affinities stand elsewhere. Active and inactive are the calls of the source. Unless noted, how the calls were made is not given here.

Chain of Calcium-dependent protein kinase 1 (Plasmodium falciparum (isolate 3D7)) (P62344 whole entry, looked up): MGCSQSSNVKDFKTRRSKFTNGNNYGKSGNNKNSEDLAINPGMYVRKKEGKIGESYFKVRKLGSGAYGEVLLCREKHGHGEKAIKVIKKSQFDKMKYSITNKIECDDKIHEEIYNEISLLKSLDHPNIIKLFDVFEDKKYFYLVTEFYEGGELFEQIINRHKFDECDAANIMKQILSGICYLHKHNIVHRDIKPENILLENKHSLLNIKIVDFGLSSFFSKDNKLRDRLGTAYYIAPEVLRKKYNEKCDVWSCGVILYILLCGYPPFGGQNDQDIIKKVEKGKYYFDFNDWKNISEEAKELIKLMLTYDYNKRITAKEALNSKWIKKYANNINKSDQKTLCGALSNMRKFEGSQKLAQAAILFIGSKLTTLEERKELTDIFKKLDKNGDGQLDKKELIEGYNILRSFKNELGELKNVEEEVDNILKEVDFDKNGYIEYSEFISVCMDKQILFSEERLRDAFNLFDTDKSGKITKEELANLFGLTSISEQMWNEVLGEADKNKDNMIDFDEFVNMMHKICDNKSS
Chain of L-lactate dehydrogenase (Plasmodium falciparum (isolate CDC / Honduras)) (Q27743 whole entry, looked up): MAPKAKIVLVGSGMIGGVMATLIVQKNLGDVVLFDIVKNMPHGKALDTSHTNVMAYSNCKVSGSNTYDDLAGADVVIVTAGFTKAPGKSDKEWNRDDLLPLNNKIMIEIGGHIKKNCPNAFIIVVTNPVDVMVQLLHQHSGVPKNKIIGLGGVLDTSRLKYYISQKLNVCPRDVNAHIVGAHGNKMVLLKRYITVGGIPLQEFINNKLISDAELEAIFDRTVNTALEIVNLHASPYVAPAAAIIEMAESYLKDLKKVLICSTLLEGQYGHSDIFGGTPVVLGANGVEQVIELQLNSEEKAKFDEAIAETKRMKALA
Chain of Protein kinase 7 (PK7), Plasmodium falciparum 3D7 (PF3D7_0213400) (Q7YTF7 1-343): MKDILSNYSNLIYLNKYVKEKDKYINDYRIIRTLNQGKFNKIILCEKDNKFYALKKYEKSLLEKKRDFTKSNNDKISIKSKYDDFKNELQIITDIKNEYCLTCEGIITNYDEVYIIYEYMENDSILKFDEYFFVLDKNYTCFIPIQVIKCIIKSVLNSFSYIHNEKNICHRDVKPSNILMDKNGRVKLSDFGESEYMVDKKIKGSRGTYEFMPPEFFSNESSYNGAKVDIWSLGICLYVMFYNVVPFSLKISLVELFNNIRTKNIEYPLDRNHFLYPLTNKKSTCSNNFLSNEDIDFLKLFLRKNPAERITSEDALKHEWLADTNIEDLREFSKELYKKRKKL

With `O=C(O)C1Cc2c([nH]c3ccccc23)C(c2ccc(Cl)cc2Cl)N1` (stereo not given), the growth inhibition in experiment [1] was 100% (active); in experiment [4] it was 91% (active). For the same compound, the inhibition (usually the drop in the measured response relative to a control, in per cent) is 7% in experiment [2] and 0% in experiment [3]. In addition, the result in experiment [5], in experiment [6], in experiment [7] and in experiment [8] was inactive.
In the case of `c1ccc(-c2nc(NCCCn3ccnc3)cc(-c3ccncc3)n2)cc1`, the growth inhibition is 100% (active) in experiment [1] and 103% (active) in experiment [4]. In addition, the inhibition is 42% in experiment [2] and -8% in experiment [3]. In addition, the outcome in experiment [5], in experiment [6], in experiment [7] and in experiment [8] was inactive.
Regarding `CCNc1cc(C(=O)N[C@@H](Cc2ccccc2)[C@H](O)CNC(C)(C)CSCC(C)C)cc(N2CCCC2=O)c1`, the results for the growth inhibition in experiment [1] and in experiment [4] were 97% (active) and 101% (active), respectively. Also, the results for the inhibition in experiment [2] and in experiment [3] were -20% and -7%, respectively. For the same compound, the outcome in experiment [5], in experiment [6], in experiment [7] and in experiment [8] was inactive.
Take `CCNc1cc(C(=O)N[C@@H](Cc2ccccc2)[C@H](O)CNCCC(C)c2ccccc2)cc(N2CCCC2=O)c1` (stereo not given in full): the growth inhibition in experiment [1] is 95% (active); in experiment [4] it was 99% (active). The inhibition in experiment [2] was 0%; in experiment [3] it was 3%. Moreover, the result in experiment [5], in experiment [6], in experiment [7] and in experiment [8] was inactive.
In the case of `CCCCc1cc(NCC)nc(Nc2ccc(OC)cc2)n1`, the growth inhibition is 32% in experiment [1] and 85% (active) in experiment [4]. For the same compound, the inhibition in experiment [2] was 30%; in experiment [3], -4%. The result in experiment [5], in experiment [6], in experiment [7] and in experiment [8] was inactive.
As for `CCN(CC)c1ccc(C(c2ccc(N(CC)CC)cc2)c2ccc([N+](=O)[O-])cc2)cc1`, the growth inhibition in experiment [1] is 63% (active); in experiment [4], 82% (active). In addition, the inhibition in experiment [2] is 20%; in experiment [3], 0%. Moreover, the outcome in experiment [5], in experiment [6], in experiment [7] and in experiment [8] was inactive.
Consider `O=C(Nc1ccc(F)c(C(F)(F)F)c1)NC1CCN(CCCCCNC(=O)[C@@H]2C[C@H]2c2ccc(Cl)c(Cl)c2)CC1`, for which the growth inhibition was 16% in experiment [1] and 100% (active) in experiment [4]. Besides, the inhibition in experiment [2] is 96% (active); in experiment [3] it was 0%. The result in experiment [5], in experiment [6], in experiment [7] and in experiment [8] was inactive.
Consider `Cc1cc(NN=Cc2cccc(Cl)c2)c2cc(F)ccc2n1`, for which the growth inhibition in experiment [1] was 100% (active); in experiment [4], 101% (active). Also, the inhibition in experiment [2] is 1%; in experiment [3] it was -5%. The outcome in experiment [5], in experiment [6], in experiment [7] and in experiment [8] was inactive.
Consider `O=C(Nc1cccc(CN2CCCN(Cc3ccc4c(c3)OCO4)CC2)c1)c1ccc(-c2ccccc2)cc1`, for which the growth inhibition in experiment [1] was 19%; in experiment [4], 90% (active). The inhibition in experiment [2] was 48%; in experiment [3] it was -10%. Besides, the result in experiment [5], in experiment [6], in experiment [7] and in experiment [8] was inactive.
Consider `COc1cc(NC(=O)/C=C/c2cccc3ccoc23)ccc1OCCN(C(C)C)C(C)C`, for which the growth inhibition is 5% in experiment [1] and 90% (active) in experiment [4]. The inhibition in experiment [2] was 22%; in experiment [3], 2%. The outcome in experiment [5], in experiment [6], in experiment [7] and in experiment [8] was inactive.
Turning to `Clc1ccc2c(NN=Cc3ccco3)ccnc2c1`, the growth inhibition was 96% (active) in experiment [1] and 100% (active) in experiment [4]. Besides, the inhibition was 3% in experiment [2] and -4% in experiment [3]. Moreover, the result in experiment [5], in experiment [6], in experiment [7] and in experiment [8] was inactive.
In the case of `CCCCCCN1CCC(NCc2cccc3ccccc23)CC1`, the growth inhibition in experiment [1] is 12%; in experiment [4], 95% (active). The inhibition in experiment [2] was 21%; in experiment [3], 0%. The outcome in experiment [5], in experiment [6], in experiment [7] and in experiment [8] was inactive.
As to `CC1(C)N=C(N)NC(NOCCCCCCONC2=NC(C)(C)N=C(N)N2)=N1`, the growth inhibition in experiment [1] is 98% (active); in experiment [4], 95% (active). For the same compound, the inhibition in experiment [2] was 34%; in experiment [3], -4%. In addition, the result in experiment [5], in experiment [6], in experiment [7] and in experiment [8] was inactive.
`CC(C)(C)OC(=O)NCc1ccc(Nc2nnc(-c3ccc(OCC(=O)NCc4cc(C(F)(F)F)cc(C(F)(F)F)c4)c([N+](=O)[O-])c3)o2)cc1`: the growth inhibition in experiment [1] is 92% (active); in experiment [4] it was 97% (active). The inhibition in experiment [2] was 24%; in experiment [3], -1%. Moreover, the outcome in experiment [5], in experiment [6], in experiment [7] and in experiment [8] was inactive.
As to `Cc1cc(F)ccc1-c1nc(NCCCNCCc2ccccc2)nc2c1ccc(=O)n2-c1c(F)cccc1F`, the growth inhibition in experiment [1] and in experiment [4] was 100% (active) in each case. The inhibition in experiment [2] is 36%; in experiment [3], -6%. Besides, the result in experiment [5], in experiment [6], in experiment [7] and in experiment [8] was inactive.
Take `N#Cc1cccc(Nc2ncc3c(-c4cccc(NC(=O)Cc5cccc(Cl)c5)c4)c[nH]c3n2)c1`: the growth inhibition in experiment [1] was 95% (active); in experiment [4], 101% (active). The inhibition is -1% in experiment [2] and -2% in experiment [3]. In addition, the outcome in experiment [5], in experiment [6], in experiment [7] and in experiment [8] was inactive.
As for `CC(C)c1ccc(CN2CCC(CNC(=O)c3cc(-c4cccc(Cl)c4)cs3)C2)cc1` (stereo not given), the growth inhibition was 43% in experiment [1] and 99% (active) in experiment [4]. The inhibition was 42% in experiment [2] and 1% in experiment [3]. Moreover, the outcome in experiment [5], in experiment [6], in experiment [7] and in experiment [8] was inactive.
With `CCN(CCCN1CCCCC1)c1cc(C)nc(Nc2ccc(C)cc2)n1`, the growth inhibition in experiment [1] is 10%; in experiment [4] it was 101% (active). Moreover, the inhibition in experiment [2] is 17%; in experiment [3], -1%. In addition, the result in experiment [5], in experiment [6], in experiment [7] and in experiment [8] was inactive.
Turning to `O=C(Nc1nc(-c2ccccn2)cs1)c1ccc(Br)s1`, the growth inhibition in experiment [1] was 84% (active); in experiment [4] it was 96% (active). Also, the inhibition in experiment [2] is 40%; in experiment [3], 7%. Further, the outcome in experiment [5], in experiment [6], in experiment [7] and in experiment [8] was inactive.
Consider `CC(C)(C)Cn1cc(-c2ccc(C(=O)NCCc3ccc(S(C)(=O)=O)cc3)cc2)c(N)n1` (tested in a mixture with another compound), for which the growth inhibition in experiment [1] is 10%; in experiment [4], 86% (active). Further, the inhibition in experiment [2] is 7%; in experiment [3] it was -1%. Further, the outcome in experiment [5], in experiment [6], in experiment [7] and in experiment [8] was inactive.

(Values after PubChem BioAssay.)
